# M1 ag = agonists of M1 muscarinic receptor | B-score at 10 µM | CHO-M1 cells, Fluo-4 calcium fluorescence, agonist mode; active compounds read high | AID 626 | 3% of 64,000 active;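 active means fluorescence rise, raw or as B-score row- and column-corrected plate score, outside the 99.7% band of its plate's samples, either direction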
# Pyk2 oligo antag = antagonists of human Pyk2 oligomerization. 0.83% of 99,000 active. z-score (the deposit names both 25 µM and 10 µM). AID 1347419. Q293 cells, Pyk2 FERM NanoBiT luminescence; active compounds read low;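 active means Z-score of -3 or lower, scaled per plate to the spread of control and sample wells; inactive means z-score above -3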;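 further: negative z-score means lost luminescence so less FERM oligomerization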
# M1 antag = blocks the rat M1 muscarinic receptor response to acetylcholine; P08482; CHO-M1 cells, Fluo-4 calcium, ACh EC80 antagonist mode; active compounds read low; B-score at 10 µM; 3.4% of 64,000 active;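 active means calcium fluorescence response, raw or row-and-column corrected B-score, differing from the plate sample mean either way at a set confidence level, mostly lower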
# Target sequence (P08482 whole entry, looked up): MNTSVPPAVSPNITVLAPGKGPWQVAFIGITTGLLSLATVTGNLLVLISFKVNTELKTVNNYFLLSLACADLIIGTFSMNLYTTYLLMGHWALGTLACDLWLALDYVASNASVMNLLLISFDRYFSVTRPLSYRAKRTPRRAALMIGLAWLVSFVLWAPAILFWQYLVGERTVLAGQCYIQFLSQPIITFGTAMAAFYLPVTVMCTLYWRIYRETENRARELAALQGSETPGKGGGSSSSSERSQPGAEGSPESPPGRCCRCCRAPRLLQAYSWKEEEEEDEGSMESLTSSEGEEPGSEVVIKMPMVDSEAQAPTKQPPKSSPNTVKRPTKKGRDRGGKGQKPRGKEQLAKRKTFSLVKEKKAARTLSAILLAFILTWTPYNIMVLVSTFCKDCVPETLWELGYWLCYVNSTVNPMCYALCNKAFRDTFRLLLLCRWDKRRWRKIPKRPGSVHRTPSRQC
# Cav3 T inh = inhibitors of human Cav3.2 T-type calcium channel; O95180; Cav3.2-expressing cells, Fluo-4 calcium fluorescence FDSS; active compounds read low; B-score at 10 µM; 4% of 100,000 active;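 active means single-dose well whose peak fluorescence ratio is a statistical outlier from its plate by either plate-standardised score or position-corrected B-score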
# M1 antag confirm = confirmation of rat M1 muscarinic receptor antagonists; shares compounds with M1 antag; CHO-M1 cells, Fluo-4 calcium, ACh EC80 antagonism; active compounds read low; calcium response (max-min fluorescence) at 10 µM; 43% of 1,700 active; AID 677;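 active means calcium response below the same-plate mean of wells given acetylcholine alone at its 80%-effect dose, minus 3 SD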;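 further: raw fluorescence intensity difference in arbitrary instrument units and not normalized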
# mGluR4 antag = mGluR4 (human) activity, M1 antagonist secondary assay; shares compounds with M1 antag; CHO-mGluR4 calcium flux, Fluo-4 fluorescence, glutamate EC80; active compounds read low; fluorescence response (max-min) at 10 µM; 0.9% of 1,700 active; AID 678;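 active means fluorescence response below the plate's average for near-maximal glutamate wells, less 3 SD of those wells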;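 further: raw unnormalized fluorescence span taken in the window right after glutamate addition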
# Active calls of the source: *; / = no result shown. This is a sample that favours compounds with a hit; in the whole collection about 7.1% have one here.
SMILES,M1 ag,Pyk2 oligo antag,M1 antag,Cav3 T inh,M1 antag confirm,mGluR4 antag
O=C(CN(Cc1ccc(Cl)c(Cl)c1)S(=O)(=O)c1ccccc1)N/N=C\c1ccc2c(c1)OCO2,/,-1.5,/,-0.31,/,/
COCCn1c(SCc2cccnc2)nnc1-c1ccco1,0.00022,-0.34,-3*,0.29,664,234
NC1=NC(=O)/C(=C\c2cccs2)S1,/,-0.03,/,0.93,/,/
CCOC(=O)Cn1c(=O)oc2cc(S(=O)(=O)NCCc3ccc(OCC)c(OCC)c3)ccc21,-0.15,2.1,-2.3*,0.56,650,198
O=c1c2ccccc2[nH]c(=S)n1CCN1CCN(Cc2ccccc2)CC1,-0.26,-0.01,-4.2*,-0.0045,508*,176
Cc1cc(C(=O)NCCCn2ccnc2)sc1-c1ccccc1,-1.3,-0.21,-3.3*,0.43,616,211
CC(C)c1ccc(-c2nnn(Cc3nc4ccccc4s3)n2)cc1,0.033,-1.8,-0.12,/,/,/
COc1cccc2cc(C(=O)NCc3ccco3)c(=Nc3ccc(C(=O)O)cc3)oc12,/,0.69,/,-2,/,/
c1coc(Cn2c(SCc3nc4ccccc4[nH]3)nnc2-c2cccs2)c1,0.16,0.54,-2.3*,-0.17,659,226
Cc1nc2ccccc2c(=O)n1NS(C)(=O)=O,0.17,0.32,0.83,0.3,/,/
CCOC(=O)N1CCN(C(=O)CN(c2ccc(C)cc2)S(=O)(=O)c2c(C)noc2C)CC1,0.15,-0.09,-1.1*,1.5,639,255
Cc1ccc(S(=O)(=O)NCC(=O)N(CC(=O)NC2CCCCC2)CC2CCCO2)cc1 (centres undefined),/,0.86,/,0.47,/,/
CCOC(=O)c1c(C)nc2sc3c(c2c1-c1ccc(OC)cc1)NC(c1ccc(OC)cc1)NC3=O (centres undefined),/,1.5,/,-0.22,/,/
COc1ccc(/C=C(\C#N)C(=O)Nc2cc(S(=O)(=O)N3CCCCC3)ccc2N2CCCCC2)cc1,/,-0.68,/,/,/,/
CCCN1Cc2cccc(C(=O)Nc3ccc(N4CCN(CC)CC4)cc3)c2C1=O,-0.018,/,-1.7*,/,354*,210
N=c1c(C(=O)NCc2ccco2)cc2c(=O)n3ccccc3nc2n1Cc1ccccc1,-0.083,-0.79,-3*,-1.6,589*,206
OC(C#CCN1CCCCC1)c1ccccc1 (centres undefined),0.13,-0.03,-2.6*,0.87,432,185
COc1ccc2nc(NC(=O)CSc3nnc(-c4ccoc4C)n3C)sc2c1,-0.31,1,-11*,1.8,492,185
CCOc1ccc2nc(N3CCC(C(=O)N4CCN(c5ccccn5)CC4)CC3)sc2c1,0.87,/,-2.4*,1,411,198
O=C(CN1CCN(C(c2ccccc2)c2ccccc2)CC1)N1CCOCC1,-0.021,0.43,-19*,0.75,179*,246
Cc1noc(C)c1S(=O)(=O)N1CCC(C(=O)N2CCN(c3ccc(F)cc3)CC2)CC1,0.036,/,-1.9*,0.74,552,191
CCCCN(CCCNC(=O)c1c(C)cc(=O)oc1C)c1ccccc1,0.18,0.12,-1.2,-0.76,/,/
CCN(CC)S(=O)(=O)c1cccc(NC(=O)COC(=O)CCc2nc3ccccc3s2)c1,/,0.66,/,-0.9,/,/
Cc1cc(N2CCN(c3ccccn3)CC2)n2c(nc3ccccc32)c1C#N,3.1,-0.06,-2.2*,-0.67,576,127*
Cc1cc(OCC(=O)N2CCc3ccccc3C2)c2c(-c3ccccc3)cc(=O)oc2c1,/,-1.6,/,-3.1,/,/
SMILES,M1 ag,Pyk2 oligo antag,M1 antag,Cav3 T inh,M1 antag confirm,mGluR4 antag
CCN1CCN(Cc2ccc(OCc3ccccc3)cc2)CC1,-0.62,0.9,-4.4*,0.53,345*,178
CCc1nc(NCc2ccco2)c2oc3ccccc3c2n1,-0.0089,-1.3,-3.9*,-0.19,581,213
Cc1ccccc1-n1c(Cc2cccs2)n[nH]c1=S,/,-0.73,/,1.3,/,/
COc1cccc(C(CC(=O)NCc2ccco2)NS(=O)(=O)c2ccc(C)cc2)c1OC (centres undefined),0.45,-0.95,0.19,/,/,/
O=C(CCCO)CCCCCCCCC[C@H]1N[C@H](CO)[C@@H](O)[C@@H]1O,/,/,/,0.69,/,/
CN(C1CCCCC1)S(=O)(=O)c1ccc(-n2cnnn2)cc1,0.81,2.5,-2.1*,0.45,610,243
O=C(NCC1OCCc2ccccc21)c1ccc(NC(=O)c2cccc(Br)c2)cc1 (centres undefined),/,0.01,/,/,/,/
O=C(Nc1ccccc1C(=O)NCc1ccco1)NC1CCCCC1,-0.038,0.27,-3.1*,-0.013,639,243
CC(C)C[C@H]1COCCS(=O)(=O)N1Cc1cccc(F)c1,/,/,/,0.015,/,/
COc1cccc(SCc2noc(C(=O)NCCCN3CCOCC3)c2C(=O)NCCCN2CCOCC2)c1,/,/,/,0.44,/,/
CC1CCCC(NC(=O)COC(=O)Cc2ccsc2)C1C (centres undefined),/,1.5,/,0.21,/,/
Cc1nc2ccccc2c2oc(C(=O)NCCN3CCCCC3C)cc12 (centres undefined),-0.63,/,-3.4*,1.4,354*,242
O=C(CS(=O)CC(=O)N(CC(=O)NC1CCCC1)C1CCCC1)Nc1ccc(F)cc1 (centres undefined),0.53,1.4,-0.18,0.21,/,/
CCOC(=O)Nc1ccc2c(c1)N(C(=O)CCN1CCN(C)CC1)c1ccccc1S2,/,0.72,/,-0.021,/,/
CCCCc1cc(=O)oc2c(CN3CCCC3)c(O)ccc12,-0.65,0.33,-2.3*,0.64,522,190
Fc1ccc(-n2nnc(-c3nccs3)n2)cc1,/,/,/,0.33,/,/
O=C(CSc1nnc(COc2ccc(Cl)cc2)o1)N1c2ccccc2CCc2ccccc21,/,-0.43,/,-2.4,/,/
CC(C)n1c(=N)c(C(=O)NCCc2ccccc2)cc2c(=O)n3ccccc3nc21,4.1,2,-4.1*,-0.96,445*,247
COc1ccccc1N1CCN(CCCC(=O)c2ccc(F)cc2)CC1,-1.1,/,-2*,1.3,266*,207
CCCCOc1ccc(-c2nc(=S)[nH][nH]2)cc1,/,0.08,/,-0.46,/,/
N=c1n(CCN2CCCCC2)c2ccccc2n1CC(O)c1cccc(Br)c1 (centres undefined),-0.29,-1.1,-4.1*,-1.3,447,198
Cc1nn(-c2ccccc2)c(C)c1/C=N/NC(=O)c1cccs1,/,-0.79,/,/,/,/
CN1C(=S)SC(/[N+]([O-])=C\c2cccs2)C1(C)C (centres undefined),0.68,-0.25,-8*,-0.24,610,243
Cn1c(=O)c2[nH]c(-c3ccc(S(=O)(=O)O)cc3)nc2n(C)c1=O,/,/,/,0.32,/,/
CCOC(=O)Cc1csc(NC(=O)c2ccc(Cl)nc2)n1,/,0.17,/,0.13,/,/
CCOc1cc(/C=N/NC(=O)CSc2nncn2C)ccc1OCc1cccc(C)c1,/,2.2,/,/,/,/
C=CCn1c(C)cc(C(=O)CSc2nnc(-c3cccc(S(=O)(=O)N(CC)CC)c3)o2)c1C,1.9,-0.13,0.49,-2,/,/
CC1CCCCC12NC(=O)N(CC(=O)Nc1ccc(S(=O)(=O)N3CCOCC3)cc1)C2=O (centres undefined),/,1.1,/,-0.45,/,/
Cc1nc2c(n1C1CCCCC1)C(=O)c1ccccc1C2=O,/,-0.35,/,/,/,/
COC(=O)c1[nH]c2cccc(Cl)c2c1NC(=O)CN(C)C1CCCCC1,1.2,-0.38,-1.8*,-2.3,367*,180

# High-throughput results as filed in PubChem BioAssay.
